Reference: PubChem BioAssay AID434970 (Sanford-Burnham Center for Chemical Genomics, 2010)
About 310 (2.8%) of roughly 11,000 compounds were called active. The sample holds actives, similar compounds and a random draw of the others, so the mix is not that of the screen. Cut-off read from the data, not from the text of the source: active = activity change below about -85%; inactive = the rest.

The compounds below were run on intestinal alkaline phosphatase [Mus musculus] (assay: activators of mouse IAP, confirmation, biochemical, luminescence, single concentration (AID 434970)). Details: purified mouse IAP, CDP-Star luminescence, 30 min, at 10 µM; activation factor: measured here: IAP activation factor, stronger effect = higher value; activity change, negative = activation: stronger effect = lower value.

Structure (SMILES)	activation factor	activity change, negative = activation
CCOc1ccc(OCCCN(C)C)cc1	0.976	2.4% (inactive)
Cn1ncc(C#N)c1/N=C/N1CCOCC1	1.05	-4.75% (inactive)
CC(OC(=O)c1cccs1)C(=O)NCC1CCCO1 (stereo not given)	1.09	-9% (inactive)
CC(=O)c1ccc(NC(=O)CCn2c(=O)oc3ccccc32)cc1	1.03	-3.25% (inactive)
COc1ccccc1CNC(=O)CCCOc1cc(=O)n(C)c2ccccc12	0.997	0.3% (inactive)
CCC(C(=O)NCCC(C)C)n1ccc2cc(S(=O)(=O)N3CCCCC3)ccc21 (stereo not given)	2.59	-159% (active)
O=C(O)CCN(CCC(=O)O)c1ccccc1	1.02	-1.9% (inactive)
COc1ccc(N2C(=O)CCC(C(=O)NCc3cccnc3)C2c2ccc(OC)c(OC)c2)cc1 (stereo not given)	0.977	2.3% (inactive)
Cc1cc(C)cc(NC(=O)Nc2ccc(N3CCCCC3)cc2)c1	1.16	-15.9% (inactive)
Cc1ccc(NCc2nnc(SCC(N)=O)n2CC2CCCO2)c(C)c1 (stereo not given)	1.09	-9.4% (inactive)
Cn1c(CNC(=O)Nc2cccc(Cl)c2)nnc1SCc1ccccc1	1.52	-52% (inactive)
CCn1nccc1C(=O)Nc1ccc(Cl)c(Cl)c1	0.952	4.85% (inactive)
CCCc1c(NC(=O)Nc2ccc(F)cc2)cnn1-c1ccc(Cl)cc1	2.42	-142% (active)
CCn1nc(C(=O)Nc2cccc(C(F)(F)F)c2)c(Cl)c1Cl	0.952	4.85% (inactive)
COc1ccc(S(=O)(=O)N2CCC(C(=O)Nc3cccc(Cl)c3)CC2)cc1OC	1.62	-61.7% (inactive)
C#CCOCCOCCOCCNc1nc(N2CCN(C(=O)CCCCCCCCCCNC(=O)[C@H](CO)n3cc(CCCSC)nn3)CC2)nc(N2CCN(C(=O)CCCCCCCCCCNC(=O)[C@H](CCCCN)n3cc(C[C@@H](C)CC)nn3)CC2)n1	2.83	-183% (active)
Cc1cc(C)n(CCCN2CCC(C(=O)Nc3cccc(-c4cccc(F)c4)c3)CC2)n1	3.01	-202% (active)
C#CCOCCOCCOCCNc1nc(N2CCN(C(=O)CCCCCCCCCCNC(=O)[C@H]([C@@H](C)CC)n3cc(CCCCN=C(N)N)nn3)CC2)nc(N2CCN(C(=O)CCCCCCCCCCNC(=O)[C@H](CCCCN)n3cc(C[C@@H](C)CC)nn3)CC2)n1	8.58	-758% (active)
CCOC(=O)c1c(-c2ccccc2)oc2ccc(O)c(CN(C)C)c12	0.909	9.15% (inactive)
COc1ccc(C2=NOC(Cn3nc(-c4ccccc4)cc3C(=O)NCc3ccc(C)cc3)C2)cc1 (stereo not given)	1.57	-57.5% (inactive)
O=C(Nc1ccc2c(c1)CCC2)Nc1ccccc1F	1.69	-68.5% (inactive)
Cc1ccc(NC(=O)NCC2CCN(Cc3cccc(Cl)c3)CC2)cc1Cl	1.87	-87.3% (active)
CC(=O)c1ccc2c(c1)N(C)c1ccccc1S2	0.875	12.5% (inactive)

Structure (SMILES)	activation factor	activity change, negative = activation
O=S(=O)(Nc1ccccc1)c1ccc(Oc2ncc(C(F)(F)F)cc2Cl)cc1	0.903	9.65% (inactive)
CC(C)(C)c1ccc(NC(=O)Nc2ccc(F)cc2)cc1	1.65	-65.3% (inactive)
Cc1cc(C)cc(NC(=O)CCc2nc3ccccc3[nH]2)c1	1.04	-3.9% (inactive)
CC(=O)N1CCN(c2ccc(NCc3ccc(C)cc3)cc2)CC1	1.09	-9.45% (inactive)
NS(=O)(=O)c1ccc(N2N=C(c3ccccc3)CC2c2ccccc2)cc1 (stereo not given)	1.6	-59.6% (inactive)
Cc1ccc(S(=O)(=O)N2CCN(C(=O)CSc3nc4ccccc4c(=O)[nH]3)CC2)c(C)c1	1.1	-10.3% (inactive)
C#CCOCCOCCOCCNc1nc(N2CCN(C(=O)CCCCCCCCCCNC(=O)[C@@H](CCSC)n3cc(CCO)nn3)CC2)nc(N2CCN(C(=O)CCCCCCCCCCNC(=O)[C@H]([C@@H](C)CC)n3cc(CCCCCN)nn3)CC2)n1	7.35	-635% (active)
CC[C@]12c3[nH]c4cc(-c5ccco5)ccc4c3CCN1C(=O)[C@@H](CC(=O)NC(C)(C)C)C[C@@H]2C(=O)N1CCN(C(=O)C2CC2)CC1	0.984	1.6% (inactive)
CCCN(/C=N/c1sc2c(c1C#N)CCCCC2)CCC	0.953	4.7% (inactive)
O=C(CSc1nnc(-c2ccco2)n1Cc1ccco1)NCc1ccccc1	1.11	-11.1% (inactive)
COc1ccc(Nc2nc(N)nc(CSc3nccc(C)n3)n2)cc1	1.04	-3.9% (inactive)
CCCn1c(Nc2ccccc2C)nc2ccccc21	0.988	1.25% (inactive)
O=S(=O)(N[C@H](CO)c1ccccc1)c1ccc(Br)cc1F	1.03	-2.75% (inactive)
COc1ccc(OC)c(S(=O)(=O)n2nc(C)cc2C)c1	1.08	-7.9% (inactive)
CCOC(=O)c1cnc(SCc2cccc(C)c2)nc1N	1.08	-7.85% (inactive)
COc1ccc(N2CCN(S(=O)(=O)/C=C/c3ccccc3)CC2)cc1	1.07	-7.05% (inactive)
O=C(Nc1c(-c2ccccc2)nc2sccn12)c1ccccc1	0.907	9.25% (inactive)
Cc1cc(C)nc(SCC(=O)c2ccc([N+](=O)[O-])cc2)n1	0.867	13.3% (inactive)
Cc1onc(-c2ccccc2)c1C(=O)NCc1cccs1	1.01	-0.85% (inactive)
O=C(NCC(=O)N(c1ccccc1)C(C(=O)NC1CCCCC1)c1ccncc1)c1ccco1 (stereo not given)	1.01	-1.1% (inactive)
CCOC(=O)c1ccc(NC(=O)NC2CC3CCC(C2)N3Cc2nnnn2Cc2ccco2)cc1 (stereo not given)	1.95	-94.8% (inactive)
O=C(Nc1ccccc1)Nc1csc2ccccc12	2.08	-108% (active)
